Reference: PubChem BioAssay AID1159554 (Broad Institute, 2015)
Values joined by “and” are separate entries in the source; they are usually repeats but may differ in a detail not shown here. Equal values may be shown once. The campaign covered roughly 94,000 compounds. About 2,100 (2.2%) were called active. Cut-off read from the data, not from the text of the source: active = activity change below about -80%; inconclusive = no clear call, values can overlap the other calls; inactive = above that. Many of the other results were omitted from the sample, so actives are more common in it than they were.

Experiment: Dd2 malaria parasite growth inhibition – SYBR Green fluorescence, single dose replicates, primary screen (AID 1159554)
Details: P. falciparum Dd2 growth, 72 h, at 10 µM, stronger effect = lower value

Row | SMILES | activity change
1 | C[C@H](CO)N1C[C@H](C)[C@@H](CN(C)S(C)(=O)=O)OCCCC[C@H](C)Oc2ccc(NC(=O)Nc3ccc(C(F)(F)F)cc3)cc2C1=O | 30.4% (inactive)
2 | C[C@@H]1CN([C@H](C)CO)C(=O)c2c(c3ccccc3n2C)-c2ccccc2CO[C@H]1CN(C)Cc1ccc(F)cc1 | -83.8% (active)
3 | CO[C@H]1CN(C)C(=O)c2ccc(NC(C)=O)cc2OC[C@@H](C)N(C(=O)c2ccccn2)C[C@@H]1C | 13.4% (inactive)
4 | CCCC#Cc1ccc2c(c1)O[C@@H](CN(C)C(=O)c1ccccc1F)[C@H](C)CN([C@H](C)CO)S2(=O)=O | -85.1% (active)
5 | C[C@@H]1CN([C@@H](C)CO)C(=O)c2cccc(NC(=O)c3ccc(-c4nccs4)cc3)c2O[C@@H]1CN(C)Cc1ccncc1 | -15.6% (inactive)
6 | COc1ccc2c3c([nH]c2c1)[C@@H](CO)N(Cc1cc(F)ccc1F)CC31CN(C(=O)C2CCC2)C1 | -89.2% (active)
7 | COc1cccc(-c2ccc([C@@H]3[C@@H](CO)N(C(=O)c4ccccn4)[C@H]3C#N)cc2)c1 | -11.6% (inactive)
8 | Cc1cc(C(=O)Nc2cccc3c2O[C@@H](CN(C)Cc2ccncc2)[C@@H](C)CN([C@@H](C)CO)C3=O)n(C)n1 | 6.17% (inactive)
9 | C[C@H](CO)N1C[C@H](C)[C@@H](CN(C)C(=O)Cc2ccccn2)Oc2cc(-c3cccc(C(=O)N(C)C)c3)ccc2S1(=O)=O | -3.07% (inactive)
10 | Cc1noc(C)c1NC(=O)Nc1ccc2c(c1)C(=O)N([C@H](C)CO)C[C@H](C)[C@H](CN(C)Cc1ccc(Oc3ccccc3)cc1)O2 | -39.9% (inactive)
11 | COc1ccc2c3c([nH]c2c1)[C@H](CO)N(Cc1nccs1)CC31CCN(Cc2ccncc2)CC1 | -85.5% (active)
12 | COCC(=O)Nc1ccc2c(c1)OC[C@H](C)N(C(=O)Cc1ccccn1)C[C@H](C)[C@@H](OC)CN(C)C2=O | 41.2% (inactive)
13 | C[C@@H]1CN([C@@H](C)CO)C(=O)c2cccc(NC(=O)Nc3ccc(F)cc3)c2O[C@H]1CN(C)C(=O)Nc1ccc(F)cc1 | -7.48% (inactive)
14 | CCC(=O)N(C)C[C@H]1Oc2cc(-c3cccc(C#N)c3)ccc2S(=O)(=O)N([C@@H](C)CO)C[C@@H]1C | 7.55% (inactive)
15 | O=C(C[C@@H]1CC[C@H]2[C@@H](COC[C@H](O)CN2S(=O)(=O)c2ccccc2)O1)NCCN1CCCC1 | -4.83% (inactive)
16 | C[C@@H]1CN([C@H](C)CO)C(=O)Cc2cc(NC(=O)Nc3ccccc3)ccc2O[C@H]1CN(C)Cc1ccc(Cl)c(Cl)c1 | -5.47% (inactive)
17 | COc1ccc(CN(C)C[C@H]2Oc3ccc(NS(=O)(=O)c4ccc(Cl)cc4)cc3CC(=O)N([C@@H](C)CO)C[C@H]2C)cc1 | 12.9% (inactive)
18 | CO[C@@H]1CN(C)C(=O)c2ccc(NC(=O)Nc3cc(Cl)cc(Cl)c3)cc2OC[C@H](C)NC[C@H]1C | -84.1% (active)
19 | C/C=C/c1ccc([C@H]2[C@@H](CO)N(C(=O)NCCC)[C@H]2CN(C)C(C)=O)cc1 | 0.514% (inactive)
20 | CCCN1C[C@H](C)[C@H](OC)CN(C)C(=O)c2cc(NC(=O)NC3CCCC3)ccc2OC[C@H]1C | 20% (inactive)
21 | CCNC(=O)C[C@@H]1C=C[C@@H](NC(=O)C2CCOCC2)[C@@H](CO)O1 | 2.77% (inactive)
22 | COc1ccc2c3c([nH]c2c1)[C@@H](CO)N(Cc1cccc(F)c1)CC31CN(CC2CC2)C1 | -82.5% (active)
23 | O=C(C[C@H]1C[C@@H]2c3cc(NC(=O)C4CCC4)ccc3O[C@@H]2[C@H](CO)O1)NC1CCCCC1 | 12% (inactive)

Row | SMILES | activity change
24 | O=C1CN(S(=O)(=O)c2ccccc2)C[C@H]2[C@H](c3ccc(C4=CCCC4)cc3)[C@@H](CO)N12 | 5.25% (inactive)
25 | COCC(=O)N1CC2(C1)[C@H](c1ccc(-c3cccc(F)c3)cc1)[C@@H](CO)N2C(=O)COC | 11.2% (inactive)
26 | COc1ccc(S(=O)(=O)N(C)C[C@H]2OCCCC[C@@H](C)Oc3ccc(NS(=O)(=O)c4ccc(C)cc4)cc3C(=O)N([C@@H](C)CO)C[C@@H]2C)cc1 | -36.4% (inactive)
27 | Cc1ccc(S(=O)(=O)N(C)C[C@H]2OCCCC[C@@H](C)Oc3ccc(NC(=O)Nc4ccc(F)cc4)cc3C(=O)N([C@@H](C)CO)C[C@H]2C)cc1 | -68.1% (inactive)
28 | CC(C)NC(=O)N(C)C[C@H]1Oc2cc(-c3cncnc3)ccc2S(=O)(=O)N([C@@H](C)CO)C[C@H]1C | -83.1% (active)
29 | CC=Cc1ccc2n(c1=O)C[C@@H]1[C@@H](CO)[C@H](C(=O)NCC)[C@H]2N1CCC(F)(F)F (mixture of isomers) | 0.676% (inactive)
30 | COc1ccc2c3c([nH]c2c1)[C@H](CO)N(CC1CC1)CC31CN(C(=O)Nc2cccc(F)c2)C1 | -49.9% (inactive)
31 | COc1cccc(CNC(=O)[C@@H]2[C@@H](CO)[C@@H]3Cn4c(ccc(-c5cccnc5)c4=O)[C@@H]3N2C)c1 | 8.71% (inactive)
32 | O=C(C[C@@H]1CC[C@@H]2[C@H](COC[C@H](O)CN2S(=O)(=O)c2ccccc2F)O1)NCc1ccccc1F | 0.606% (inactive)
33 | COCC(=O)N1CCC2(CC1)CN(C(=O)Nc1ccccc1F)[C@@H](CO)c1c2c2ccc(OC)cc2n1C | -32.4% (inactive)
34 | C[C@H](O)C#Cc1cnc2c(c1)C(=O)N([C@@H](C)CO)C[C@H](C)[C@@H](CN(C)C(=O)c1ccccc1)O2 | 20.4% (inactive)
35 | CCC(=O)N(C)C[C@H]1Oc2cc(/C=C/c3ccccc3)ccc2S(=O)(=O)N([C@H](C)CO)C[C@@H]1C | -32.1% (inactive)
36 | CC(C)(C)[S@@](=O)N1Cc2cc(C(=O)N3CCCCC3)nc(-c3cccc(-c4cccc(C#N)c4)c3)c2[C@H]1CCO | -13.7% (inactive)
37 | CC(C)C#Cc1ccc2c(c1)O[C@@H](CN(C)C(=O)C1CC1)[C@H](C)CN([C@H](C)CO)S2(=O)=O | -27.6% (inactive)
38 | CO[C@H]1CN(C)C(=O)c2cc(NC(=O)C3CC3)ccc2OC[C@H](C)N(CC2CCCC2)C[C@@H]1C | -38.7% (inactive)
39 | C[C@@H]1CN([C@@H](C)CO)C(=O)c2cc(NS(=O)(=O)c3ccccc3)ccc2O[C@@H]1CN(C)Cc1ccc(C(=O)Nc2ccccc2N)cc1 | -83.2% (active)
40 | COc1ccc2c3c([nH]c2c1)[C@H](CO)N(Cc1nccs1)CC31CCN(Cc2cccnc2)CC1 | -58.7% (inactive)
41 | C[C@@H]1CCCCO[C@@H](CN(C)S(=O)(=O)c2cn(C)cn2)[C@H](C)CN([C@H](C)CO)C(=O)c2cc(NS(=O)(=O)c3ccc(Cl)cc3)ccc2O1 | -31.8% (inactive)
42 | COc1cccc(C#Cc2cnc3c(c2)C(=O)N([C@@H](C)CO)C[C@H](C)[C@@H](CN(C)C(=O)C2CCC2)O3)c1 | -74.6% (inactive)
43 | CNC(=O)C[C@H]1CC[C@H]2[C@H](COc3ccc(NC(=O)c4cccc(F)c4)cc3C(=O)N2C)O1 | 1.45% (inactive) and 0.97% (inactive)
44 | CC(C)NC(=O)N[C@H]1C=C[C@H](CC(=O)NCCN2CCCC2)O[C@@H]1CO | 9.57% (inactive)
45 | CCC(=O)N1CC2(C1)CN(Cc1ccccc1Cl)[C@@H](CO)c1[nH]c3cc(OC)ccc3c12 | -91.3% (active)
46 | Cc1ccc(S(=O)(=O)Nc2ccc3c(c2)C(=O)N([C@@H](C)CO)C[C@@H](C)[C@@H](CN(C)Cc2ccc(C(=O)Nc4ccccc4N)cc2)O3)cc1 | -61.1% (inactive)

Row | SMILES | activity change
47 | C[C@@H]1CN([C@H](C)CO)C(=O)c2cc(NC(=O)Nc3ccc(F)cc3)ccc2O[C@@H](C)CCCCO[C@@H]1CN(C)CC1CCCCC1 | -82.5% (active)
48 | CC(C)(C)[S@](=O)N1Cc2cc(C(=O)N[C@@H]3CCN(Cc4ccccc4)C3)nc(-c3cccc(-c4ccncc4)c3)c2[C@@H]1CCO | -81.2% (active)
49 | C[C@H]1CN([C@@H](C)CO)C(=O)Cc2cc(NC(=O)Nc3cccc4ccccc34)ccc2O[C@H]1CN(C)CC1CC1 | -71.1% (inactive)
50 | O=C(C[C@H]1CC[C@H]2NC[C@@H](O)COC[C@@H]2O1)NCCN1CCCC1 | 9.89% (inactive)
51 | CCS(=O)(=O)N1[C@H](CO)[C@@H](c2ccccc2)C12CN(C(=O)C1CCC1)C2 | 35.7% (inactive)
52 | C[C@@H]1CN([C@@H](C)CO)S(=O)(=O)c2ccc(-c3cccc(C#N)c3)cc2O[C@@H]1CN(C)Cc1cccc(F)c1 | -39.8% (inactive)
53 | O=C(c1ccccc1)N1CC(=O)N2[C@@H](CO)[C@H](c3ccc(C#CC4CC4)cc3)[C@@H]2C1 | 16.5% (inactive)
54 | CCCN(C)C[C@H]1Oc2cc(C#CCC(C)C)ccc2S(=O)(=O)N([C@H](C)CO)C[C@H]1C | -26.1% (inactive)
55 | COc1ccc2c3c([nH]c2c1)[C@@H](CO)N(C(=O)c1ccc(F)cc1)CC31CCN(C(=O)Nc2ccc(F)cc2)CC1 | -75.4% (inactive)
56 | Cc1noc(C)c1S(=O)(=O)Nc1ccc2c(c1)C(=O)N([C@@H](C)CO)C[C@@H](C)[C@@H](CN(C)S(=O)(=O)c1ccccc1)OCCCC[C@H](C)O2 | -22.9% (inactive)
57 | CC(C)NC(=O)Nc1ccc2c(c1)C(=O)N([C@@H](C)CO)C[C@H](C)[C@H](CN(C)S(=O)(=O)c1ccc(Cl)cc1)OCCCC[C@H](C)O2 | -79.5% (inactive)
58 | COc1ccc(NC(=O)N[C@@H]2CC[C@H](CCn3cc(-c4ccc(OC)cc4)nn3)O[C@@H]2CO)cc1 | -56.9% (inactive)
59 | Cc1ccc(S(=O)(=O)Nc2ccc3c(c2)C(=O)N([C@H](C)CO)C[C@H](C)[C@H](CN(C)C(=O)Nc2ccc4c(c2)OCO4)OCCCC[C@@H](C)O3)cc1 | 4.19% (inactive)
60 | COCC(=O)Nc1ccc2c(c1)C(=O)N(C)C[C@@H](OC)[C@@H](C)CN(C(=O)Cc1ccccn1)[C@@H](C)CO2 | -33.6% (inactive)
61 | CCCNC(=O)NC[C@H]1[C@H](c2ccc(C3=CCCCC3)cc2)[C@H](CO)N1C(C)=O | -9.89% (inactive)
62 | C[C@H]1CN([C@@H](C)CO)C(=O)c2c(c3ccccc3n2C)-c2ccccc2CO[C@@H]1CN(C)C(=O)Nc1ccnc(N2CCOCC2)c1 | -58.1% (inactive)
63 | COc1ccc(NC(=O)Nc2ccc3c(c2)C(=O)N([C@@H](C)CO)C[C@H](C)[C@H](CN(C)S(=O)(=O)c2ccccc2)OCCCC[C@@H](C)O3)cc1 | -87.4% (active)
64 | Cc1noc(C)c1S(=O)(=O)Nc1ccc2c(c1)C(=O)N([C@@H](C)CO)C[C@@H](C)[C@H](CN(C)S(=O)(=O)c1ccc(Cl)cc1)OCCCC[C@H](C)O2 | -80.6% (active)
65 | C[C@H](CO)N1C[C@H](C)[C@@H](CN(C)Cc2ccc(Cl)c(Cl)c2)Oc2ccc(NC(=O)Nc3ccc(C(F)(F)F)cc3)cc2CC1=O | -87.2% (active)
66 | C[C@@H]1CN([C@H](C)CO)S(=O)(=O)c2ccc(C#Cc3ccncc3)cc2O[C@@H]1CN(C)S(=O)(=O)c1ccc(F)cc1 | -83% (active)
67 | COc1ccc2c3c(n(C)c2c1)[C@@H](CO)N(C(=O)Nc1cccc(F)c1)CC31CCN(Cc2nccs2)CC1 | -73.5% (inactive)
68 | CO[C@@H]1CN(C)C(=O)c2cc(NC(=O)Nc3ccc(F)cc3)ccc2OC[C@@H](C)NC[C@@H]1C | 13.3% (inactive)
